Assay results: PubChem BioAssay AID1851 (National Center for Advancing Translational Sciences (NCATS), 2009)
The whole screen tested about 16,000 compounds, of which about 5,800 (36%) were called active. About 23% were inconclusive and are not listed. Calls follow the shape of the dose curve; as a rule, active = well fitted curve in the direction sought with a large enough effect; inconclusive = small, poorly fitted or top-dose-only effect, or effect the other way; inactive = no such curve, though single readings can be large or run the other way. Some of the results follow.

molecular target: Cytochrome P450 2C19 (Homo sapiens) (UniProt P33261); assay: Cytochrome panel assay with activity outcomes; settings: recombinant CYP, pro-luciferin dealkylation, luminescence, p450-cyp2c19; series mostly up to 57.1 µM
% is scaled to controls: 0 for no effect and ±100 for the full control effect.

Chain of Cytochrome P450 2C19 (Homo sapiens) (P33261 whole entry, looked up): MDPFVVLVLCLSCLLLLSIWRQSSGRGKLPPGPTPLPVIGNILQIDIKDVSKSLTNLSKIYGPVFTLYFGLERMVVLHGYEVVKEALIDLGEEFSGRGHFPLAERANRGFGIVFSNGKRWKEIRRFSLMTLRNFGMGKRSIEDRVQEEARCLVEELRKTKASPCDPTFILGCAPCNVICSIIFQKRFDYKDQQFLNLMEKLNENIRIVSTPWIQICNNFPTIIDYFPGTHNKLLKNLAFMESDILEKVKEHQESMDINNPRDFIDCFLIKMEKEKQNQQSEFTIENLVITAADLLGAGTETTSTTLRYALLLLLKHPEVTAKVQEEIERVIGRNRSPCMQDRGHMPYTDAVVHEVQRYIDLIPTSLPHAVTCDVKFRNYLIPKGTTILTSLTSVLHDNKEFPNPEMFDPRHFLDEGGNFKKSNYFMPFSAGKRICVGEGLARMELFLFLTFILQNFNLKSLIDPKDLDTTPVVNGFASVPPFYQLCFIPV

AC50, active:
COc1cc(CNCc2cccs2)cc(Br)c1OC 2.51 µM, CN(C)c1ncc2nc(CCc3ccccc3)c(=O)n(Cc3ccc(F)cc3)c2n1 0.794 µM, Cc1cccc(NC(=O)CSc2nnc(-c3ccco3)c(-c3ccco3)n2)c1C 2.24 µM, O=C(Nc1cccc(C(F)(F)F)c1)c1ccc(Cn2cc(Br)cn2)o1 2.24 µM, COC(=O)c1sccc1NC(=O)CSc1ccc(Cl)cc1 7.08 µM, COc1ccc2c(c1)CCc1sc(NC(=O)c3ccc(C)cc3)nc1-2 3.55 µM, CCC(C)C1NC(=S)N(C2CCCCC2)C1=O (stereo not given) 2 µM, CCOc1cc(CNCCO)cc(Br)c1OCc1ccccc1Cl 7.08 µM, COc1ccc(CC(=O)NC(=S)Nc2ccc(S(=O)(=O)NC(C)(C)C)cc2)cc1 25.1 µM, Cc1ccc(COc2ccc(Br)cc2/C=N/O)cc1 1 µM, N#Cc1cccc(-c2cncnc2NCc2ccccc2)c1 7.94 µM, CO/N=C/c1ccc(N2CCN(C(=O)c3ccc(Cl)cc3Cl)CC2)c([N+](=O)[O-])c1 5.01 µM, CS(=O)(=O)Nc1ccc([N+](=O)[O-])cc1OC1CCCCC1 0.0794 µM, O=C1CC(SC(=Nc2ccccc2)Nc2ccccc2)C(=O)N1c1cccc(Cl)c1 (stereo not given) 2.24 µM, CC1(C)Cc2c(sc3nc(-c4ccccc4)n(N)c(=O)c23)CO1 25.1 µM, COc1cccc(CNCc2ccc(SC)cc2)c1OC 0.251 µM, CCOc1ccc2nc(N3CCCCCC3)sc2c1 3.98 µM, CCC(CC)C(=O)Nc1ccc(C)c(O)c1 14.1 µM, CSc1nc2ccccc2cc1/C=C(\C#N)c1cccc(C)c1 3.55 µM, O=C(C[C@@H](c1ccccc1)N1CCCCC1)c1ccccc1 2.51 µM, C[N+](C)([O-])CCC=C1c2ccccc2CCc2ccccc21 0.398 µM, Cc1ccc(CSc2nnc(C(F)(F)F)n2Cc2ccc(F)cc2)cc1 2.82 µM, S=C(Nc1cccc(Cl)c1)NC1CCCCC1 7.08 µM, COc1ccc(S(=O)(=O)N(CC(=O)N2CCCC2)Cc2ccccc2)cc1 5.62 µM, Cn1c(SCC(=O)c2ccc3c(c2)Cc2ccccc2-3)nnc1-c1ccccc1 28.2 µM, CC(Oc1ccccc1)c1ccnn1S(=O)(=O)c1ccccc1 (stereo not given) 2 µM, Cc1nn(-c2ccc(F)cc2)c(C)c1NS(=O)(=O)c1ccc2ccccc2c1 0.316 µM, c1ccc(-c2nc(-c3cccs3)[nH]c2-c2ccccc2)cc1 6.31 µM, CCOC(=O)N1CCN(C(=O)C(CC)n2nc(C)c3sc4ccccc4c3c2=O)CC1 (stereo not given) 20 µM, O=c1c(-c2cccc(F)c2)nc2cncnc2n1-c1ccccc1 15.8 µM, O=C(CCc1ccc(S(=O)(=O)NC2CCCCC2)cc1)N(Cc1ccccc1)Cc1ccccc1 1.41 µM, Cc1ccccc1-c1ccc2ncnc(NC3CC3)c2c1 1.26 µM, CN(C)c1ncc2nc(CCc3ccccc3)c(=O)n(Cc3cccs3)c2n1 6.31 µM

AC50, inactive:
COc1cc(Cn2cnnn2)ccc1O, N=C1SCC(=O)N1c1nc(-c2ccccc2)cs1, CCCCCCCC/C=C\CCCCCCCC(=O)NCc1ccc(O)c(OC)c1, COc1ccc(-n2cccc2C=O)cc1OC, Cc1nn(Cc2ccccc2Cl)c(C)c1NC(=O)CCCn1nc(C)c([N+](=O)[O-])c1C, O=C(c1csnn1)N1CCC2(CC1)CCN(c1ccccc1)CC2, O=C(c1ccco1)N1CCC2(CC1)CCN(C(c1ccccc1)c1ccccc1)CC2, CC1CC(OCC(O)CN2CCN(Cc3ccccc3)CC2)CC(C)(C)C1 (stereo not given), CC(=O)OCC1=C(C(=O)O)N2C(=O)[C@@H](NC(=O)Cc3cccs3)[C@@H]2SC1, CCOc1nc(NCCN2CCOCC2)nc(Nc2ccc(C)cc2)n1, CCOc1ccc(C(CC(=O)O)NC(=O)COc2ccccc2)cc1 (stereo not given), CN(C)c1ncnc2ccc(-c3cccnc3)cc12, CC1=C(C(N)=O)C(c2ccccn2)n2nc(SCc3ccccc3Cl)nc2N1 (stereo not given), Nc1ncnc2c1nc(Br)n2[C@@H]1O[C@H]2COP(=O)(O)O[C@@H]2[C@H]1O, O=C(Oc1ccccc1)N1CCC2(CC1)CCN(c1ncccn1)CC2, OCCN1CCN(CC/C=C2\c3ccccc3Sc3ccc(C(F)(F)F)cc32)CC1, O=C(NCC1CCCO1)/C(=C\c1ccco1)NC(=O)c1ccccc1 (stereo not given), Cc1nc2cnc(N(C)C)nc2n(C)c1=O, NCCS(=O)O, N#CCCn1c(=O)cnc2cnc(Oc3ccccc3)nc21

activity, negative = inhibition, inactive:
CC1=NNC(=S)NCCCN2CCN(CCCNC(=S)NN=C(C)C=NNC(=S)NCCCN3CCN(CCCNC(=S)NN=C1)CC3)CC2 27% [at 11.4 µM], C[C@H](CN(C)C)C(=O)c1ccccc1C(=O)O 12.3% [at 11.4 µM], CO[C@@H]1COC(=O)C/C=C\[C@@H](C)[C@H](OC)COC(=O)[C@@H](C)COC(=O)C/C=C\[C@H]1C 4.43% [at 11.4 µM], O=S(=O)(O)c1ccc(N=Nc2ccccc2)cc1 6.93% [at 11.4 µM], C[C@@]12C(=O)OC(=O)[C@]1(C)[C@H]1CC[C@@H]2O1 20.3% [at 25.6 µM], Cn1cnc([N+](=O)[O-])c1Sc1nc(N)nc2c1ncn2[C@H]1C[C@H](O)[C@@H](CO)O1 8.27% [at 11.4 µM], O=C1C=C[C@@H](O)[C@H]2[C@@H]3C(=O)N(c4cccc(Oc5ccccc5)c4)C(=O)[C@@H]3CC[C@H]12 -33.5% [at 11.4 µM]
